Results as given in PMC12136788.
Positions count from the first letter of the chain named. In all, about 24,000 sequences were measured (“enrichment r”: median about 0.99, highest 2% from about 3.7 on). The entries come from a sample that favours the highest values as a whole.

B1: chr14:89338683:89338684:+_ENSG00000165533_ENST00000346301|hu_hu|hu_hu_hu_mus_False|58_68 (ssRNA)
RNA: GGGAGUUCUACAGUCCGACGAUCGUGGUUGUUGUGGACCAGGGCCAGCCUGAAGCAUUGGUGGGCCAAAUUUGUAUCUCCUAUUCCCACAGCUAUGUGCCCCAGGUUGUACCAGACAUCAGCUGCCUCUUCUUCAUUUUCAGCCAACAGAGGAUUGAGCAUCA
B2: chr9:109937893:109937894:+_ENSMUSG00000032479_ENSMUST00000165876|mus_mus|motif|central (ssRNA)
RNA: GGGAGUUCUACAGUCCGACGAUCUUCACGUGGUUUUUCUUCAGUCUGUACAGUUCCUUUGUCUUUAAUUGGAACUGUUGCGGCUUUUGUUUCCAAGGGCAGUGCAAGAUCGGAGGCUGGAGCCAUGCUGUUGUCCACAAUCAGCAACAGAGGAUUGAGCAUCA
B3: 126495366_126496508_792_3pUTR_ENSMUSG00000040502_ENSMUST00000040307|mouse|control|control (ssRNA)
RNA: GGGAGUUCUACAGUCCGACGAUCAUUAGGCAGGGUUGGUGUGUGCAACGCACUGAGCCGUCACAGCGGCAAGGGCUCAGGAGCUCCCCCUGCUCCGGGCCUUGGAAGCAGAUCCUGCACUGGGGGGUUCGGAGCCCACUGUCCCAACAGAGGAUUGAGCAUCA
B4: chr7:149838571:149838572:-_ENSMUSG00000048583_ENSMUST00000000033|mus_mus|motif|central (ssRNA)
RNA: GGGAGUUCUACAGUCCGACGAUCCAUGUAUCACUUGGCAGUGCCAUCUCCUUAUCUGGCCAAACUUAUUCUACACUGGCGGGUCAUUGGUCCUCAUGGCGGGGGUGGUUGGGGAGCACCGGGCUCACCAUGUGGACAGGUGCUCAACAGAGGAUUGAGCAUCA
B5: chr6:74304526:74304527:-_ENSG00000119899_ENST00000355773|hu_mus|motif|central (ssRNA)
RNA: GGGAGUUCUACAGUCCGACGAUCCAAGUUUAUCAGUGUGUGUGUGUGUGUGUGUGUCCAUUUCAGCUUCAUUUCCGGUGCCCUUACCUUAUAUCAUACUGCCUUUCCUGCAGCCUGAUAUGUGAACCCAGUAUACGGCCUGGCCAACAGAGGAUUGAGCAUCA
B6: chr5:137088537:137088538:-_ENSG00000177733_ENST00000314940|hu_hu|FALSE|FALSE (ssRNA)
RNA: GGGAGUUCUACAGUCCGACGAUCCAGCAAGUUCACUCCCUCCCUCCCCCCAAAAAACACAAAUUAAAACAAGACAUUUUGCUAGUAUAAAAACGACCAAGGUCCAAGUAAUAAUAAAAAAAUAGAGUCCAUCAAUGACUGUAACAACAGAGGAUUGAGCAUCA
B7: chr5:137088537:137088538:-_ENSG00000177733_ENST00000314940|hu_mus|motif|central (ssRNA)
RNA: GGGAGUUCUACAGUCCGACGAUCUCCCGCCCGCCCACCCGCCCCCCCAAAAAACACAAAUUAAAACAAGACAUUUUUUUGCGGGUAUAAAAACGACCAAGGUCCAAGUAAUAAUAAAAAAAUAGAGUCCAUCAAUGACUGUAACAACAGAGGAUUGAGCAUCA
B8: chr5:137088537:137088538:-_ENSG00000177733_ENST00000314940|hu_hu|motif|central (ssRNA)
RNA: B6 RNA with U82G, A83G
B9: chr4:57314706:57314707:+_ENSG00000128050_ENST00000264221|hu_mus|hu_hu_hu_mus_True|88_98 (ssRNA)
RNA: GGGAGUUCUACAGUCCGACGAUCCAGAAUUUCAAAAAUAGCCUGUGUAGCAUGACUCAUGAUGUCCACUUCAGUCUGCCCUAUAACAAGGCCAGCAAAACAGAAUUUUGCAGCAAUGAGUUGCUCCUCAGACCACUGUGGAUCCAACAGAGGAUUGAGCAUCA
B10: chr5:137088537:137088538:-_ENSG00000177733_ENST00000314940|hu_mus|FALSE|FALSE (ssRNA)
RNA: B7 RNA with G82U, G83A
B11: chr4:57314706:57314707:+_ENSG00000128050_ENST00000264221|hu_mus|hu_hu_hu_mus_True|48_88 (ssRNA)
RNA: B9 RNA with C42U, G90U
B12: chr9:15470827:15470828:-_ENSG00000164985_ENST00000397519|hu_hu|motif|central (ssRNA)
RNA: GGGAGUUCUACAGUCCGACGAUCGAAUGUCAAGAGAAGGGCCCCAUUCUCAGGGAUAUAACUGCUAUUCCAGUUUAAUAACGGGCUUCAAAACAAAAUGAAUUUUUAUAUUUUCUAGAUGAAUAAUGUACAACCACCAUCUUCCAACAGAGGAUUGAGCAUCA
B13: chr4:88367131:88367132:-_ENSMUSG00000070923_ENSMUST00000094993|mus_mus|FALSE|FALSE (ssRNA)
RNA: GGGAGUUCUACAGUCCGACGAUCUUGGUAAUUGCUUGCUUCCAAAAGUAAAUUCACACAGGUAUUGUCUGUUCUCAUGAAAUCUACUGUCUGCACAUAGUUGAUGAGAUCCUGUGGUGUCAUCAGUGGAAAGCGAAUAUUCUUCAACAGAGGAUUGAGCAUCA
B14: chr12:16048344:16048345:+_ENSG00000023734_ENST00000419869|hu_hu|hu_hu_hu_mus_True|78_98 (ssRNA)
RNA: GGGAGUUCUACAGUCCGACGAUCAGAUCGUCCAUAAGUUAUAACCAAAAUCUCUCCCUCAGGAAUAUACUCCAUGCUGCUAACAGACAUAUUAAAAUUCAGAGAUUUCACUUCUGUCAUUGUGGCAUGAUCCCAGAGCCGAACCAACAGAGGAUUGAGCAUCA

These binders were tested against T1, UNK ZnF1-3 (human, UniProt Q9C0B0 31-174) (assay: nsRBNS (natural sequence RNA bind-n-seq); RBNS binding buffer (assumed for nsRBNS): 25 mM Tris pH 7.5, 150 mM KCl, 3 mM MgCl2, 0.01% Triton X-100, 500 ug/ml BSA, 20 U/ml SUPERase-In, 4 C; UNK is unkempt and MSI1 is Musashi-1; names of the RNAs are library labels; protein concentration not given here; high values mean tight binding).
T1 sequence: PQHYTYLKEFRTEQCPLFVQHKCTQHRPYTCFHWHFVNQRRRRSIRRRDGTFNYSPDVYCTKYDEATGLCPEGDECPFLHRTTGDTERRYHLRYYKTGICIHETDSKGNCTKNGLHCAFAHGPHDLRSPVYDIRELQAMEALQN

Binder | binding signal
B1 | 0.84 enrichment R
B2 | 0.462 enrichment R
B3 | 0.848 enrichment R
B4 | 0.781 enrichment R
B5 | 0.616 enrichment R
B6 | 5.73 enrichment R
B7 | 3.51 enrichment R
B8 | 6.14 enrichment R
B9 | 0.943 enrichment R
B10 | 9.05 enrichment R
B11 | 0.922 enrichment R
B12 | 1.6 enrichment R
B13 | 0.859 enrichment R
B14 | 1.06 enrichment R
